The source of these data is PubChem BioAssay.

Active and inactive are the calls of the source. Unless noted, how the calls were made is not given here.

Assay [1] deals with XIP peptide (Xip251-270) binding. Kind of assay: small-molecule binders of XIP peptide, primary screen, biochemical, small-molecule microarray, fluorescence 635/667 nm, 0.1 µg/mL protein (AID 1182). As to conditions: fluorescent protein binding, 635 nm, higher = more signal, called active from +8 up or from −8 down.
The subject of the next assay is XIP peptide (Xip251-270). Briefly: small-molecule binders of XIP peptide, primary screen, biochemical, small-molecule microarray, fluorescence 635/667 nm, 0.5 µg/mL protein (AID 1183). As to conditions: small-molecule microarray binding, fluorescence 635 nm; higher = more signal.
Assay [2] is described as follows: Plasmodium falciparum growth inhibition, primary screen, strain 3D7, DAPI fluorescence, 100 nL (AID 1184).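 Further: parasites grown inside human red blood cells in medium with human serum.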 Conditions: P. falciparum 3D7 growth, 3 d, higher = more signal.
The target of assay [3] is Homeobox protein Hox-A13 (Mus musculus) (UniProt Q62424). Briefly: inhibitors of HoxA13-DNA binding, primary screen, biochemical, fluorescence polarization, labeled oligonucleotide (AID 1185). Conditions: 15 min, higher = more signal, called active from +8 up or from −8 down. For orientation: Polarisation of emitted light reports the rotation of a fluorescent probe.
Sequence of Homeobox protein Hox-A13 (Mus musculus) (Q62424 whole entry, looked up): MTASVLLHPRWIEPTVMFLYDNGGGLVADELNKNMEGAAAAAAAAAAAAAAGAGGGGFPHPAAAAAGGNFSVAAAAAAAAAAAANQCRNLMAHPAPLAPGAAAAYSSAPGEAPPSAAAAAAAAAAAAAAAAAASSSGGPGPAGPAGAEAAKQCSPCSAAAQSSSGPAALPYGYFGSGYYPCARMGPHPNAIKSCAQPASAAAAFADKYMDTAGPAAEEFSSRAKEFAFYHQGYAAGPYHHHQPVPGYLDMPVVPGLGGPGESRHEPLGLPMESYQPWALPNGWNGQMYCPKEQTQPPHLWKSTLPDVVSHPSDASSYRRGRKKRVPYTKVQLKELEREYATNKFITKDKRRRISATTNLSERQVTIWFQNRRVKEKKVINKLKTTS
A short description of assay [4]: inhibitors of hydroxyurea-induced Chk1 phosphorylation, primary screen, imaging, HeLa, phospho-Chk1 antibody, percent positive cells (AID 1186). As to conditions: hydroxyurea-induced phospho-Chk1 immunofluorescence imaging, higher = more signal.
The nature of assay [5]: inhibitors of hydroxyurea-induced Chk1 phosphorylation, primary screen, imaging, HeLa, phospho-Chk1 nuclear intensity (AID 1187). As to conditions: hydroxyurea-induced phospho-Chk1 immunofluorescence imaging, higher = more signal.

In the case of `CC(C)C(CO)N1C(=O)[C@@H]2[C@H]3C(=O)OCC=C[C@H]3OC23C=CCN(c2ccc(Cl)cc2)C(=O)[C@@H]13` (stereo partly specified), the composite z-score in assay [1] was 0.331 (inactive); in the assay on XIP peptide (Xip251-270), -0.202. In addition, the z-score in assay [2] is -0.485; in assay [3], -3.03 (inactive); in assay [4], -0.438 (inactive); in assay [5], -0.468 (inactive).
As for `C=C[C@@H](OC)[C@H](OC(=O)Nc1ccc(OC)cc1)c1ccc(O)c(F)c1`, the composite z-score is 0.65 (inactive) in assay [1] and 0.741 in the assay on XIP peptide (Xip251-270). For the same compound, the z-score in assay [2] is -0.825; in assay [3], -2.8 (inactive); in assay [4], -0.528 (inactive); in assay [5] it was -1.17 (inactive).
`C=CCC(OC(C)=O)[C@@H]1[C@@H](N(Cc2cccc3ccccc23)C(=O)Cc2ccc(OC)cc2)c2cc(OCCCO)ccc2N1C(=O)c1ccc(-c2ccccc2)cc1` (stereo partly specified): the figures for the composite z-score (in assay [1]; with XIP peptide (Xip251-270)) were 0.377 (inactive) and 0.309, respectively. In addition, the z-score in assay [2] is -2.3; in assay [3], -1.94 (inactive); in assay [4], 0.577 (inactive); in assay [5], -0.13 (inactive).
On to `C=CCN1C(=O)[C@]2(CCC(=O)OC(C)(C)C)N=C(c3ccc(OCCCO)cc3)O[C@@H]2c2ccccc21`, for which the composite z-score in assay [1] was 0.0041 (inactive); with XIP peptide (Xip251-270), 0.464. The z-score in assay [2] is -1.34; in assay [3], -2.63 (inactive); in assay [4], -0.646 (inactive); in assay [5], -0.541 (inactive).
Consider `COCCOC(=O)N1C(=O)[C@@]2(c3cc(C#CC4=CCCCC4)ccc31)[C@H](c1ccccc1OCCO)N1[C@H](c3ccccc3)[C@H](c3ccccc3)OC(=O)[C@H]1[C@@H]2C(=O)NC[C@H](O)c1ccccc1`, for which the composite z-score in assay [1] is 1.57 (inactive); in the assay with XIP peptide (Xip251-270), 0.742. Also, the z-score in assay [2] was -1.93; in assay [3], 0.449 (inactive); in assay [4], 0.0064 (inactive); in assay [5] it was -0.175 (inactive).
In the case of `CC(C)c1ccc(NN2C(C(O)c3ccc(C#N)cc3)C=CC3C(=O)N(c4ccccc4)C(=O)C32)cc1` (stereo unspecified), the composite z-score was 0.105 (inactive) in assay [1] and 0.752 in the assay with XIP peptide (Xip251-270). For the same compound, the z-score is 0.109 in assay [2], -2.79 (inactive) in assay [3], 0.879 (inactive) in assay [4] and 0.815 (inactive) in assay [5].
Turning to `O=C(c1ccccc1)N1C(=O)[C@]2(Cc3ccccc31)N=C(c1ccc(OCCCO)cc1)O[C@@H]2c1ccccc1`, the composite z-score in assay [1] is 0.409 (inactive); in the assay with XIP peptide (Xip251-270), 0.387. Besides, the z-score in assay [2] was -1.87; in assay [3] it was -5.04 (inactive); in assay [4] it was 0.546 (inactive); in assay [5], 0.796 (inactive).
Regarding `O=C1N(CCS(=O)(=O)c2ccccc2)c2ccccc2[C@H]2OC(c3ccc(OCCCO)cc3)=N[C@@]12Cc1ccccc1`, the composite z-score in assay [1] is 3.13 (inactive); in the assay on XIP peptide (Xip251-270), 0.832. Moreover, the z-score in assay [2] was -1.92; in assay [3] it was -0.41 (inactive); in assay [4] it was -0.37 (inactive); in assay [5] it was 0.158 (inactive).
As to `C[N+](C)(C)CCCC[C@@H]1NC(=O)[C@@H]2C[C@H](C(=O)NCCCCCCN)[C@H](c3cccc(OCCO)c3)N2C1=O`, the composite z-score in assay [1] was 1.52 (inactive); in the assay on XIP peptide (Xip251-270), 0.771. Further, the z-score in assay [2] is -0.133; in assay [3] it was -3.34 (inactive); in assay [4], -0.529 (inactive); in assay [5] it was -0.386 (inactive).
Turning to `COc1ccc(CCNC(=O)[C@@]2(Sc3ccc(C)cc3)CC(=O)N(Cc3ccccc3C(F)(F)F)[C@@H]2c2ccc(CO)cc2I)cc1`, the composite z-score was 0.232 (inactive) in assay [1] and 0.853 in the assay with XIP peptide (Xip251-270). Besides, the z-score in assay [2] is -0.77; in assay [3], -2.7 (inactive); in assay [4], 0.17 (inactive); in assay [5], 0.68 (inactive).
Turning to `C=C(COC)C(=O)CC[C@@H](OC(C)=O)c1cccc(OCCO)c1`, the composite z-score in assay [1] was 0.309 (inactive); with XIP peptide (Xip251-270), -0.0276. The z-score is -0.988 in assay [2], -3.69 (inactive) in assay [3], 0.367 (inactive) in assay [4] and -0.113 (inactive) in assay [5].
Consider `CO[C@H]1O[C@H](CO)[C@@H](OC(=O)Nc2ccc(Br)cc2)[C@@H]2OC(=O)[C@@H](Cc3ccccc3)C/C=C/C[C@H](Cc3ccccc3)C(=O)O[C@@H]12`, for which the composite z-score is 0.491 (inactive) in assay [1] and 0.693 in the assay on XIP peptide (Xip251-270). For the same compound, the z-score in assay [2] was -0.683; in assay [3], -1.27 (inactive); in assay [4] it was -0.324 (inactive); in assay [5], 0.406 (inactive).
Take `C=CC[C@]1(C(=O)N2CCCCC2)N=C(c2ccc(OCCCO)cc2)O[C@H]1c1ccccc1CN=[N+]=[N-]`: the composite z-score in assay [1] was 0.541 (inactive); in the assay with XIP peptide (Xip251-270), 0.652. Further, the z-score was -2.57 in assay [2], -3.9 (inactive) in assay [3], -0.707 (inactive) in assay [4] and -1.06 (inactive) in assay [5].
Take `NCCCCCCNC(=O)[C@@H]1C[C@@H]2C(=O)N[C@@H](CCCCN)C(=O)N2[C@@H]1c1ccc(O)cc1`: the composite z-score in assay [1] is 2.07 (inactive); with XIP peptide (Xip251-270), 0.739. The z-score in assay [2] was -0.978; in assay [3], -1.72 (inactive); in assay [4], -0.546 (inactive); in assay [5], -0.123 (inactive).
Turning to `COC(=O)[C@@]1(Cc2ccc(F)cc2)[C@H]2c3cc(C(=O)N4CCCC4)n(Cc4ccc(C)c(F)c4F)c3C[C@H]2CN1C(=O)c1ccccc1`, the composite z-score in assay [1] was -0.0082 (inactive); in the assay with XIP peptide (Xip251-270), -0.953. Further, the z-score was -1.53 in assay [2], -6.02 (inactive) in assay [3], 0.533 (inactive) in assay [4] and 0.459 (inactive) in assay [5].
`CC(=O)NCCCC[C@@H]1NC(=O)[C@@H]2C[C@H](C(=O)NCCCCCN)[C@H](c3cccc(OCCO)c3)N2C1=O`: the composite z-score in assay [1] was 0.845 (inactive); in the assay with XIP peptide (Xip251-270), 0.878. In addition, the z-score was 0.0297 in assay [2], -2.54 (inactive) in assay [3], -1.16 (inactive) in assay [4] and -0.913 (inactive) in assay [5].
Turning to `[N-]=[N+]=Nc1ccccc1C[C@]1(C(=O)O)COC(c2ccc(OCCCO)cc2)=N1`, the values for the composite z-score (in assay [1]; in the assay on XIP peptide (Xip251-270)) were 1.09 (inactive) and 0.907, respectively. Moreover, the z-score in assay [2] was -1.54; in assay [3], -4.69 (inactive); in assay [4], 0.0118 (inactive); in assay [5], 0.0756 (inactive).
Regarding `CC1=C2[C@@H](CCc3ccccc3)OB(O)C[C@@H]2[C@@H]2C(=O)N(C)C(=O)[C@@H]2C1`, the values for the composite z-score (in assay [1]; in the assay with XIP peptide (Xip251-270)) were 0.796 (inactive) and 0.472, respectively. The z-score was 0.278 in assay [2], -5.07 (inactive) in assay [3], 0.0183 (inactive) in assay [4] and 0.0905 (inactive) in assay [5].
In the case of `O=C1OCCC=C[C@H]2OC34C=CCN(Cn5nnc6ccccc65)C(=O)[C@H]3N(CCCO)C(=O)[C@@H]4C12` (stereo partly specified), the results for the composite z-score (in assay [1]; with XIP peptide (Xip251-270)) were 2.05 (inactive) and -0.308, respectively. In addition, the z-score was -1.82 in assay [2], -3.33 (inactive) in assay [3], -0.628 (inactive) in assay [4] and -0.609 (inactive) in assay [5].
For `COC(=O)C(CC#Cc1ccc2c(c1)[C@]1(C(=O)N2)[C@H](c2ccc(O)cc2)N2[C@H](c3ccccc3)[C@H](c3ccccc3)OC(=O)[C@H]2[C@@H]1C(=O)NC[C@H](O)c1ccccc1)C(=O)OC`, the composite z-score in assay [1] is 0.646 (inactive); in the assay on XIP peptide (Xip251-270) it was 0.42. Besides, the z-score in assay [2] was 0.452; in assay [3] it was -3 (inactive); in assay [4], -0.0427 (inactive); in assay [5] it was -0.171 (inactive).
As for `CCCNC(=O)[C@@]1(C)c2ccccc2C(=O)N(c2ccc(C)cn2)[C@H]1c1ccc(CO)cc1`, the results for the composite z-score (in assay [1]; in the assay with XIP peptide (Xip251-270)) were 0.635 (inactive) and 0.386, respectively. The z-score is 1.01 in assay [2], -1.63 (inactive) in assay [3], 0.0068 (inactive) in assay [4] and -0.172 (inactive) in assay [5].
